Laboratory results from PubChem BioAssay AID1259422 (The Scripps Research Institute Molecular Screening Center, 2018).
In all, about 640,000 compounds went through this assay and about 9,300 (1.5%) were called active. This is one part of a sample in which actives are shown more often than they occur. Unmarked numbers belong to inactive results. No stated cut-off is given here; in the data, active means inhibition above about 32%; inactive means the rest.

Assay: TEAD-YAP interaction inhibition, primary screen, TEAD-YAP interaction inhibitor project, luminescence, HEK-TIYL cells (AID 1259422);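 further: 0% = median of test compound wells and 100% = reference inhibitor wells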
Conditions: TEAD-Gal4/YAP UAS-luciferase luminescence, at 9.12 µM, stronger effect = higher value

SMILES	inhibition
COc1ccc2nc(NC(=O)CSc3nnnn3-c3ccccc3)sc2c1	8.33%
OCCNC1CCCc2c1[nH]c1ccc(-c3ccccc3)cc21 (centres undefined)	-12.6%
CCCCNc1ncnc2c1[nH]c1ccc(F)cc12	42.6% (active)
OCCC1CCCCN1c1ccnc2c(-c3ccc(F)c(Cl)c3)cnn12 (centres undefined)	41.4% (active)
COc1ccc(C2CC(=O)C3=C(C2)Nc2ccccc2NC3c2cccc(Cl)c2)cc1 (centres undefined)	1.54%
O=C(NC1CC1)c1cccc(N2CCc3ccccc3C2)n1	-13.8%
COc1ccc(-c2cc(C(=O)Nc3ccccc3)c3ccccc3n2)cc1	-2.31%
O=C(CO/N=C/c1ccccc1)N=Nc1c(O)[nH]c2ccccc12	5.66%
COC(=O)C1=C(C)NC2=C(C(=O)CC(c3cccs3)C2)C1c1cccc(OCc2ccccc2)c1 (centres undefined)	15.8%
O=C(COc1ccc(Cl)c(Cl)c1)NC(Cc1ccccc1)C(=O)O (centres undefined)	9.8%
CCN(CC)c1ccc2cc(-c3nnc(Nc4cc(Cl)ccc4OC)s3)c(=O)oc2c1	5.73%
CCN(CC)S(=O)(=O)c1ccc(N2CCc3ccccc32)c([N+](=O)[O-])c1	-8.71%
CN(C)CCNc1ccnc2c(-c3ccsc3)cnn12	-57.5%
Nc1nc(Nc2nccc3ccccc23)nc2c1ncn2-c1ccsc1	53.2% (active)
CC1=C/C(=N\S(=O)(=O)c2ccccc2)C=C(Br)C1=O	-6.31%
CCOC(=O)C1=CN(C(C)C)C=C(C(=O)OCC)C1c1cccc([N+](=O)[O-])c1	4.81%
Cc1ccc(C2=CC(c3ccccc3F)n3nnnc3N2)cc1 (centres undefined)	-31.7%
COCCNC(=O)/C(C#N)=C/c1ccc(N2CCOCC2)cc1	-20.6%
N#CCOc1ccc2c(=O)c(Oc3ccc4ccccc4c3)coc2c1	5.86%
O=C(Nc1ccc2c3c(cccc13)CC2)c1cc([N+](=O)[O-])cc([N+](=O)[O-])c1	-9.02%
O=C(Nc1ccccc1Br)c1ccc(Cl)c([N+](=O)[O-])c1	-1.84%
COc1ccc(CCNc2ncnc3nc(Nc4ccc(N5CCOCC5)cc4)[nH]c23)cc1	20.2%
CCOC(=O)N1CCN(C(=O)CN2N=C(c3ccc(OC)cc3)CCC2=O)CC1	-0.51%
CCOC(=O)Nc1c(C(=O)OC)[nH]c2ccc(C)cc12	-2.73%

SMILES	inhibition
CN1CCN(c2ccc(NC(=O)c3cc(Br)cc(Br)c3O)cc2Cl)CC1	68% (active)
c1nc(Nc2ccc(N3CCOCC3)cc2)cc(N2CCOCC2)n1	2.49%
Cc1ccc2[nH]c3c(c2c1)CCCC3NCc1ccccc1 (centres undefined)	53.6% (active)
O=C(Nc1c(C(=O)N2CCC(Cc3ccccc3)CC2)cnn1-c1ccccc1)c1ccco1	-7.49%
CCCOc1c(Cl)cc(/C=C/C(=O)O)cc1OC	4.32%
N#CC1=C(SCC(=O)OCc2ccccc2)NC(=O)CC1c1ccc(F)cc1 (centres undefined)	6.22%
C=CCN1C(=O)S/C(=C/c2ccccc2F)C1=O	-54.7%
COCCOC(=O)C1=C(C)NC2=C(C(=O)CC(c3ccccc3)C2)C1c1cc(OC)ccc1OC (centres undefined)	8.28%
COc1ccc(-n2nc(C(=O)N3CCN(C)CC3)c3ccccc3c2=O)c(OC)c1	3.03%
NC(=O)c1ccc(-c2nc(NC3CC3)c3ncn(C4CCCCC4)c3n2)cc1	18%
O=C(Nc1ccc(-c2nc3cccnc3s2)cc1)C1CCCC1	51.9% (active)
Cn1c(SCC(=O)c2ccc([N+](=O)[O-])cc2)nnc1C(F)(F)F	4.67%
CCN1C(=O)/C(=C/c2ccc(OCC(=O)O)cc2)SC1=S	-16.2%
NC(=O)COC(=O)c1cccc(S(=O)(=O)NCc2ccccc2)c1	-3.84%
COc1ccc(-c2cccc(C(=O)Nc3ccc(Oc4ccccc4)cc3)n2)cn1	-3.01%
COc1ccc(CSc2n[nH]c(C)n2)cc1Cl	44.5% (active)
CCCN1CCc2nc(NC(=O)COc3ccc(Cl)cc3Cl)sc2C1	45% (active)
COc1ccc(CNC(=O)Nc2ccc(OC)cc2OC)cc1	0.36%
C/C(=N\NC(=O)Cc1cccn1C)c1ccc(O)cc1	-12.8%
CN1CCc2nc(NC(=O)c3ccc(Cl)cc3Cl)sc2C1	-69.8%
COc1ccc(/C=C2/C(=O)NN(c3cccc(Cl)c3)C2=O)cc1	5.26%
CCOc1cccc(/C=N/NC(=O)c2ccc(C)nc2)c1O	18.1%
COc1cccc(OC)c1C(=O)N1CCN(c2cccc(C)c2C)CC1	4.01%
O=C(Cc1cccc2ccccc12)N/N=C/c1cccnc1	3.15%

SMILES	inhibition
CC(Oc1cccc2cccnc12)C(=O)NNC(=S)NC(=O)c1cc2ccccc2oc1=O (centres undefined)	3.86%
c1ccc(CN2CCC(Nc3nc(-c4ccccc4)nc4c3ncn4C3CCCCC3)CC2)cc1	6.01%
Cc1cc(C)n(CCc2nc(-c3ccc(Cl)cc3)cs2)n1	-9.3%
Nc1c(C(=O)OCC(=O)NCc2ccc3c(c2)OCO3)[nH]c(=O)[nH]c1=O	-6.24%
O=C1C2CC=CCC2C(=O)N1c1ccc(N2C(=O)C3CC=CCC3C2=O)c(Cl)c1 (centres undefined)	9.86%
CC(=O)C(C(C)=O)c1cc(Nc2ccc(C)cc2)c2c3c(onc13)-c1ccccc1C2=O	3.02%
O=C(CN1C(=O)c2ccccc2C1=O)Nc1ccc(O)cc1	-11.7%
Cc1ccc(S(=O)(=O)NC(C)Cc2cccs2)cc1 (centres undefined)	5.37%
COc1ccc2cc(C#N)c(SC)nc2c1	33.8% (active)
O=c1cc(-c2ccccc2)[nH]c2nc(Cl)ccc12	50.5% (active)
CC(=O)N1CCc2c(sc(NC(=O)CCS(=O)(=O)c3ccccc3)c2C#N)C1	3.65%
Cc1noc(C)c1S(=O)(=O)N1CCCC(C(=O)Nc2cccc(Cl)c2C)C1 (centres undefined)	3.39%
COc1cccc(C(=O)NC2(C(F)(F)F)NC(=O)N(c3ccccc3)C2=O)c1 (centres undefined)	8.83%
CC(C)C(=O)NCC1CCC2(CCN(Cc3nc(-c4ccccc4)cs3)CC2)O1 (centres undefined)	96.7% (active)
O=C(NCc1ccccc1)c1csc(Nc2ccc(N3CCOCC3)cc2)n1	35% (active)
CC(C#N)OC(=O)c1ccc(N2CC(O)=C(c3nc4ccccc4s3)C2=N)cc1 (centres undefined)	5.73%
Cc1noc(/C=C/N(C)C)c1S(=O)(=O)N1CCC(C(=O)N2CCCC2)CC1	-1.15%
COc1ccc(C(=O)N/N=C/c2c(O)ccc3ccccc23)cc1	58.3% (active)
c1ccc2nc(-c3nc4ccccc4s3)ccc2c1	50.1% (active)
O=C(Nc1ccc(N2CCOCC2)cc1)c1csc(Nc2ccc(-n3ccnc3)cc2)n1	17.6%
O=C(N/N=C/c1cc(Br)ccc1O)c1ccc(=O)[nH]n1	14.8%
Cc1ccc(-c2cnn3c(NCc4ccc5c(c4)OCO5)ccnc23)cc1	-8.18%
COc1ccc(CC(=O)c2ccc(OC)cc2)cc1	-37.9%
CC1=Nc2cc(C(=O)O)ccc2Sc2ccccc21	-2.24%

SMILES	inhibition
CN1C(N)=NC(=O)/C1=C\c1ccc2c(c1)OCO2	-15%
Cn1ncc2c(Nc3cccc4ccccc34)ncnc21	-0.77%
CC(C)(C)C(=O)Nc1scc(-c2ccc(Br)cc2)c1C(=O)O	38.7% (active)
CSc1cccc(Nc2nc3ccccc3n3cnnc23)c1	-29.4%
Oc1c(C(Nc2ccccn2)c2ccc(OC(F)F)cc2)ccc2cccnc12 (centres undefined)	70.2% (active)
Cc1occc1C(=O)Nc1cccc(O)c1	37.5% (active)
O=C(NCc1ccon1)c1cccc(OC2CCN(C(=O)C3CC3)CC2)c1	-8.88%
O=[N+]([O-])c1ccc2oc(-c3cccc(O)c3)nc2c1	73.9% (active)
COc1ccc(Cl)cc1NC(=O)C(=O)Nc1ccc2nc3n(c(=O)c2c1)CCCCC3	0.92%
COc1cccc(NC(=S)NC(=O)CC(C)C)c1	-50%
CCC(CO)Nc1ccc2ncc(-c3ccccc3)n2n1 (centres undefined)	33.7% (active)
COc1cc2nc(Nc3cccc(N(C)C)c3)nc(Nc3cc(OC)c(OC)c(OC)c3)c2cc1OC	-1.74%
Cc1ccc2c(c1)CN(CCC(=O)NCC(C)(C)CO)CC(C)O2 (centres undefined)	5.33%
CC(=O)c1ccc(N2CCN(C(=O)Cn3ncc4c3-c3cc(C)ccc3OC4)CC2)cc1	-3.87%
CCN1/C(=C/c2ccc3cc(OC)ccc3[n+]2CC)Sc2c1ccc1c2CCCC1	87.9% (active)
CONC(=O)c1ccc(C(=O)c2cc(OC)ccc2OC)cc1	35.8% (active)
CC(=O)Oc1c(C)cc(C)c2ccc(=O)[nH]c12	-7.29%
CCOc1cc(C2CC(=O)NC(SCC(=O)OCc3ccccc3)=C2C#N)ccc1O (centres undefined)	-6.79%
COc1ccc(N2CCN(S(=O)(=O)c3ccc(Cl)cc3)CC2)c([N+](=O)[O-])c1	6.09%
Cc1nc(N2CCN(c3ccccn3)CC2)c2c(C)c(C(=O)NCCN3CCOCC3)sc2n1	14.5%
CC1(C)Cc2c(c(N3CCOCC3)nc3sc4c(N5CCCCC5)nnnc4c23)CO1	-1.34%
COc1ccc(C(=O)N/N=C(\C)CC(=O)Nc2ccccc2)c(OC)c1	-36.2%
